{
  "source": "PubChem BioAssay AID687001",
  "about": "(Broad Institute, 2013)",
  "note": "Potency and affinity values are given separately. Activity calls are given as the source filed them.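 How the source made its calls: active means signal-lowering compounds whose fitted half-maximal concentration is at or below twice the top tested dose in every run; inconclusive means runs disagree, flat 30 to 70% inhibition, or poor curve fit; inactive means the rest.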",
  "data": [
    {"molecular_target": "Protein S100-A4 (Homo sapiens) (UniProt P26447)", "sequence (P26447 whole entry, looked up)": "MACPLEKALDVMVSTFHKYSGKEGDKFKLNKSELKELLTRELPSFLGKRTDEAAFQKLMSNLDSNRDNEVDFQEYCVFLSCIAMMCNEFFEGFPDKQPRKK", "assay": "human S100A4 peptide interaction inhibition curves – biochemical, fluorescence polarization, cherry-picked hits, dose response (AID 687001);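 further: 0% = DMSO neutral control wells and -100% = TFP positive control wells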", "settings": "FP, S100A4/TAMRA-myosin IIA peptide binding; series mostly up to 11 µM; activity change, negative = inhibition: at the top concentration", "values": [
      {"smiles": "CCOC(=O)c1ccc(N=Cc2c(O)n(-c3ccccc3F)c(=S)[nH]c2=O)cc1", "activity change, negative = inhibition": "84.4% (inactive)"},
      {"smiles": "Cc1ccccc1C(=O)N1Cc2ccccc2-n2nncc2C1", "activity change, negative = inhibition": "-5.64% (inactive)"},
      {"smiles": "CCN(CC)C(=O)[C@@H]1C=C2c3cccc4[nH]c(Br)c(c34)C[C@H]2N(C)C1", "activity change, negative = inhibition": "-11.1% (inactive)"},
      {"smiles": "O=C(O)[C@H]1[C@H](CO)[C@H]2Cn3c(ccc(-c4ccncc4)c3=O)[C@@H]1N2C(=O)C1CCCCC1", "activity change, negative = inhibition": "-2.81% (inactive)"},
      {"smiles": "COC(=O)[C@]1(C)C[C@H]1[C@H](NP(=O)(c1ccccc1)c1ccccc1)c1ccccc1", "activity change, negative = inhibition": "-6.74% (inactive)"},
      {"smiles": "COC(=O)C1=C(c2cc3ccccc3s2)C[C@@H]2CC[C@H]1N2C(=O)NCc1ccc(C(F)(F)F)cc1", "activity change, negative = inhibition": "5.22% (inactive)"},
      {"smiles": "O=C(O)Cn1cc(/C=C2\\C(=O)NC(=O)N(c3ccc(Br)cc3)C2=O)c2ccccc21", "activity change, negative = inhibition": "56.4% (inactive)"},
      {"smiles": "CN(C)c1cc[n+](CC(O)C[n+]2ccc(N(C)C)cc2)cc1", "activity change, negative = inhibition": "-0.214% (inactive)"},
      {"smiles": "C=CCN1CC[C@]23c4c5ccc(O)c4OC2C(O)CC[C@@]3(O)[C@H]1C5", "note": "(stereo partly specified)", "activity change, negative = inhibition": "-3.07% (inactive)"},
      {"smiles": "O=[N+]([O-])c1cc(Cl)c(Cl)cc1Cl", "activity change, negative = inhibition": "-2.95% (inactive)"},
      {"smiles": "Cc1c(OC(=O)N(C)C)ccc2c1O/C(=C\\c1ccco1)C2=O", "activity change, negative = inhibition": "69.8% (inactive)"},
      {"smiles": "CCC12CCN(CC3(O)CC3)C(Cc3ccc(O)cc31)C2(C)C", "note": "(stereo unspecified)", "activity change, negative = inhibition": "-4.42% (inactive)"},
      {"smiles": "Cc1c(C)c2ccc(OCC(=O)N3CCC(C(=O)O)(c4ccccc4)CC3)cc2oc1=O", "activity change, negative = inhibition": "-1.79% (inactive)"},
      {"smiles": "COC(C)(C)CCCC(C)C/C=C/C(C)=C/C(=O)OC(C)C", "note": "(stereo unspecified)", "activity change, negative = inhibition": "0.557% (inactive)"},
      {"smiles": "O=C(Cc1cccnc1)N1CCCCN2[C@@H](CO)[C@@H](c3ccc(C#CC4(O)CCCC4)cc3)[C@@H]2C1", "activity change, negative = inhibition": "5.28% (inactive)"},
      {"smiles": "O=Cc1cn(Cc2ccc(Br)cc2)c2ccccc12", "activity change, negative = inhibition": "5.46% (inactive)"},
      {"smiles": "CCOC(=O)C1=C(N)OC2=C(C(=O)CC(C)(C)C2)C12C(=O)Nc1ccccc12", "note": "(stereo unspecified)", "activity change, negative = inhibition": "-3.72% (inactive)"},
      {"smiles": "CCCCCSc1cc(O)c(C(CNC)C(C)C)cc1OC", "note": "(stereo unspecified)", "activity change, negative = inhibition": "-5.9% (inactive)"},
      {"smiles": "c1ccc(-c2ccncc2)cc1", "activity change, negative = inhibition": "-1.21% (inactive)"},
      {"smiles": "CCCCn1nnnc1C(c1cccc2ccccc12)N1CCC2(CC1)C(=O)NCN2c1ccccc1", "note": "(stereo unspecified)", "activity change, negative = inhibition": "-4.61% (inactive)"},
      {"smiles": "COc1ccc(OC)c(N2C(=O)CC(=O)NC2=O)c1", "activity change, negative = inhibition": "-4.19% (inactive)"}
    ]}
  ]
}
